Results: PubChem BioAssay (NCI)
Compounds without any hit were thinned out: in the full panel of roughly 83,000, 20% have a hit.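 A percent growth of 40 corresponds to 60% growth inhibition; 0 means no net growth; -100 means all cells died. Active threshold: below 10.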 Active and inactive are the calls of the source.

These compounds were tested on HCT-15 colon (assay: NCI-60 one-dose screen, 48 h (100 = growth as untreated, 0 = no growth, -100 = all killed)). Conditions: 10 µM.
Protocol: Growth inhibition of the HCT-15 human tumor cell line is measured as a screen for anti-cancer activity. Cells are grown in 96 well plates and exposed to the test compound for 48 hours. Compounds are tested at a single concentration, which is 10^-5 M for most compounds. The reported endpoint is percent growth (GI% or GIPRCNT), where numbers from 0 - 100% represent growth inhibition, and numbers from -100% - 0 represent cell death. For example, a value of 40 represents 60% growth inhibition. A value of 0 means no net growth occurred over the course of the experiment. A value of -40 indicates 40% of cells at the beginning of the experiment died by the end of the experiment. A value of -100 means all cells are dead at the end of the experiment.
NCI-60 Human Tumor Cell Lines Screen was performed using the standard one-dose NCI protocol, which is described in more detail at https://dtp.cancer.gov/discovery_development/nci-60/default.htm.
Compounds with GIPRCNT values below 10 were considered active. Activity score was based on GIPRCNT using the following formula: […]
Score is 0 for GIPRCNT values of 100 or above, 50 for GIPRCNT values of 0, and 100 for GIPRCNT values of -100.
In the case of CCCCCCN=C(N)CCCCCCCCCCC(N)=NCCCCCC, the growth is reported as 31.8% (inactive).
With CC(=O)Nc1nc(C)c(C(=O)N/N=C/c2cccn2C)s1 the growth was 106% (inactive).
With COc1ccc(S(=O)(=O)Nc2cc(/C=C\c3cc(OC)c(OC)c(OC)c3)ccc2OC)cc1 the growth was 7.86% (active).
For O=C1/C(=C/c2ccc(O)cc2)CSc2ccc(Cl)cc21, the growth was 53.9% (inactive).
With N#Cc1c2c([nH]c(=O)c1C(N)=O)CCCCC2 the growth was 105% (inactive).
For C#CCn1c(-c2cccc(OCCCCl)c2)nc2c1c(=O)n(C)c(=O)n2C, the growth was 86.9% (inactive).
With CC(C)OCc1cc(CN2CCN(c3cccc(Cl)c3)CC2)c(O)c2ncccc12 the growth was 4.08% (active).
In the case of O=C(Nc1ccc(OS(=O)(=O)Cc2ccccc2)cc1)C12CC3CC(CC(C3)C1)C2, the growth is reported as 56.8% (inactive).
With CC1(C)CC(=O)c2c(nc3ccc(Cl)cc3c2-c2ccccc2)C1 the growth was 81.3% (inactive).
In the case of Cc1[nH]nc2c(=S)[nH]c(=O)[nH]c12, the growth is reported as 103% (inactive).
COc1ccc(CSc2nc3cc(OC)c(OC)cc3c(=O)n2-c2ccc(OC)cc2OC)cc1 was tested, and the growth was 80.6% (inactive).
With c1ccc(CC(NCCNC(Cc2ccccc2)c2ccccc2)c2ccccc2)cc1 (stereo not given) the growth was 15.5% (inactive).
For CCOC(=O)CNC(=O)Nc1ccc(Oc2ccc(NC(=O)NCC(=O)OCC)cc2)cc1, the growth was 99.2% (inactive).
In the case of O=C(Nc1ccc(Oc2ccc(Nc3nc4ccccc4s3)cc2)cc1)Nc1ccc(Cl)c(Cl)c1, the growth is reported as 20.7% (inactive).
For Cc1cc(=O)oc2cc(OCc3cn(CC(O)CO)nn3)ccc12 (stereo not given), the growth was 105% (inactive).
In the case of CC1(C)CC(OCCCC[P+](c2ccccc2)(c2ccccc2)c2ccccc2)CC(C)(C)N1O, the growth is reported as 9.52% (active).
In the case of CCCCCCCCCCSC(=N)N (tested in a mixture with another compound), the growth is reported as 12% (inactive).
For Cc1nn2c(/C=C3/C(=O)Nc4ccc(Cl)cc43)c(-c3ccccc3)nc2s1, the growth was 57.1% (inactive).
For COc1ccc(C2=NNC(c3sc(Cl)nc3Cl)C2)cc1 (stereo not given), the growth was 34.2% (inactive).
In the case of COc1cc(C)c2sc3ccccc3c(=O)c2c1NCCN(C)C, the growth is reported as 39.3% (inactive).
In the case of COc1cc(-c2nc3ccc(C)cc3[nH]2)ccc1OCc1nnc(-c2ccc(CC(C)C)cc2)o1, the growth is reported as 73.8% (inactive).
With COc1cc(CSc2nc3ccc(C)cc3c(=O)n2Cc2ccccc2)cc(OC)c1OC the growth was 29.2% (inactive).
In the case of CCc1ccc(Nc2cc(C)nc3nc(C)nn23)cc1, the growth is reported as -3.95% (active).
For CCCCCCCCCCCC(=O)NCCCN(C)C, the growth was 93.8% (inactive).
With CC(=O)Nc1ccc2c(c1)C(N1CC3CCC(CC3)C1)c1ccccc1-2 (stereo not given) the growth was 53.3% (inactive).
With Cc1ccc(/C=C2\CN(Cc3cn(CCNc4ccnc5cc(Cl)ccc45)nn3)C/C(=C\c3ccc(C)cc3)C2=O)cc1 the growth was -29.4% (active).
For [O-]c1c[n+](-c2ccc(Cl)cc2)no1, the growth was 99.4% (inactive).
CCCCCCCCCCCCc1ccc(C(=O)/C=C/C(=O)O)cc1 was tested, and the growth was -19.4% (active).
In the case of COC(=O)[C@]12CC[C@@H](C)[C@H](C)[C@@H]1C1=CC[C@@H]3[C@@]4(C)C[C@@H](O)[C@H](O)[C@@](C)(CO)[C@@H]4[C@H](O)C[C@@]3(C)[C@]1(C)CC2, the growth is reported as -51.4% (active).
COc1ccc(C2C=C(c3ccc(Cl)cc3)N=C3SC=CN32)c(Br)c1 (stereo not given) was tested, and the growth was 74% (inactive).
For COc1cccc(-c2nnc(COc3ccc(-c4nc5ccc(C)cc5[nH]4)cc3OC)o2)c1, the growth was 18.5% (inactive).
CC(C)C(C)C(N)C(=O)O (stereo not given) was tested, and the growth was 97.6% (inactive).
For N=C(N)c1ccc(-c2ccc(-c3ccccc3)s2)s1, the growth was -36.4% (active).
CCCCCCCC/C=C/CCCCCCCCC1=NCCN1CCO was tested, and the growth was 59.2% (inactive).
For COc1ccc(-c2[nH]ncc2/C=C/c2cc(C(F)(F)F)[nH]c(=O)n2)cc1, the growth was 97% (inactive).
In the case of N#CN1CC[C@H](C(=O)Nc2ncc(-c3ccncc3)s2)C1, the growth is reported as 2.59% (active).
For Nc1nc2c(ncn2C2OC3COP(=O)(O)OC4C(COP(=O)(O)OC2C3O)OC(n2cnc3c(N)ncnc32)C4O)c(=O)[nH]1 (stereo not given), the growth was 106% (inactive).
For CC(C)CCN(CCCNc1c2c(nc3cc(Cl)ccc13)CCCC2)CCC(C)C, the growth was 44.5% (inactive).
With CCC1(C)OC(=O)NC1=O (stereo not given) the growth was 100% (inactive).
For Cn1cnc([N+](=O)[O-])c1Sc1nnc(-c2ccccc2)c(-c2ccccc2)n1, the growth was 56% (inactive).
